PubChem BioAssay (NCATS)
Results filed as inconclusive are left out. Entries that show only a call come without a potency. Values without a mark were called inactive. The source made the active and inactive calls. Calls follow the shape of the dose curve; as a rule, active = well fitted inhibition curve with a large enough effect; inconclusive = small, poorly fitted or top-dose-only effect; inactive = flat fitted curve, though single readings scatter.

System: Zika virus NS2B-NS3 protease (linked construct)
Assay: Confirmatory screen NINDS AMC qHTS for Zika virus inhibitors (AID 1347152); also: potency is read from the fitted curve at half-maximal effect
Settings: Purified linked NS2B-NS3, AMC substrate fluorescence
Procedure, shortened: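 IC50s from 4-parameter Hill fits of percent inhibition, based on AMC fluorescence gain (340/450 nm) over 15 min with 10 microM Bz-Nle-KRR-AMC. Enzyme: 1 nM linked NS2B-NS3 in Tris-HCl pH 8.0; 15-min compound preincubation.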
Also: nearly all actives have a fitted effect of over 70% in size.

| Structure (SMILES) | Potency |
| --- | --- |
| CCC(CC)(CC(=O)Nc1cccc(/C=C/c2nc(C3CCC3)cs2)c1)C(=O)O | 24.1 µM (active) |
| CC1(COc2ccc(CC3SC(=O)NC3=O)cc2)CCCCC1 (stereo not given) | 19.2 µM (active) |
| CCc1oc2ccccc2c1C(=O)c1cc(Br)c(O)c(Br)c1 | 9.61 µM (active) |

System: Zika virus NS2B-NS3 protease (unlinked complex)
Assay: Confirmatory screen GU AMC qHTS for Zika virus inhibitors (AID 1347153);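 also: enzyme at 25 nM with substrate at 10 µM below its Km of 18.3 µM; potency is read from the fitted curve at half-maximal effect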
Settings: Recombinant NS2B-NS3 protease, AMC substrate fluorescence
Text: Assay Submitters (PI): Avindra Nath, Ph.D., National Institute of Neurological Disorders and Stroke (NINDS), Bethesda, MD Radhakrishnan Padmanabhan, Ph.D., Georgetown University (GU), Washington D.C. Zika Virus causes congenital defects, including microcephaly and is associated with Guillain-Barre syndrome, eningoencephalitis and myelitis in infected adult. […] Using a target-based approach, we hope to establish a screening paradigm to uncover novel, cell-active NS2B-NS3 protease (Zika Virus) specific inhibitors from NCATS' collection of small molecules using qHTS. […] Active compounds in the primary screen are re-acquired and re-screened to confirm NS2B-NS3 protease inhibition. Early Translation Branch (ETB) National Center for Advancing Translational Sciences (NCATS), Rockville, MD National Institute of Health (NIH), Bethesda, Maryland
Materials: Padmanabhan lab provided the NS2B hydrophilic domain and NS3 protease domain in a noncovalent complex used for the unlinked assay. Control compound aprotinin is obtained from Thermo Scientific (#78432; Waltham, Massachusetts). NS2B-NS3 AMC substrate (Bz-Nle-Lys-Arg-Arg-AMC; Nle-KRR-AMC) purchased from Bachem (#I-1995; Torrance, CA). Ac-VKTGKR-AMC purchased from Genscript or Bachem, Ac-FAAGKR-AMC purchased from Genscript, Ac-GLVKRR-AMC purchased from Genscript, Ac-LKKR-AMC purchased from Genscript. […] Plates were then read immediately on a ViewLux High-throughput CCD imager (PerkinElmer, Waltham, MA) equipped with standard UV fluorescence optics (340(30) nm excitation, 450(20) nm emission) then incubated (room temperature, protected from light) for 15 minutes (~20% conversion). The change in fluorescence intensity over the 15-minute reaction period was normalized against no-inhibitor and no-enzyme controls and the resulting percent inhibition data were fitted to a 4-parameter Hill equation. […]

| Structure (SMILES) | Potency |
| --- | --- |
| CC1(COc2ccc(CC3SC(=O)NC3=O)cc2)CCCCC1 (stereo not given) | 21.5 µM (active) |
| CCc1oc2ccccc2c1C(=O)c1cc(Br)c(O)c(Br)c1 | 17.1 µM (active) |
| C=C1c2cccc(O)c2C(O)=C2C(=O)[C@]3(O)C(O)=C(C(N)=O)C(=O)[C@@H](N(C)C)[C@@H]3[C@@H](O)[C@H]12 | 19.2 µM (active) |

System: Zika virus NS2B-NS3 protease
Assay: Primary screen GU AMC qHTS for Zika virus inhibitors (AID 1347154)
Settings: Zika NS2B-NS3 unlinked protease, AMC fluorogenic substrate; series mostly up to 54.1 µM
Procedure, shortened: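 Unlinked Zika NS2B hydrophilic domain/NS3 protease domain noncovalent complex (25 nM final) in 10 mM Tris-HCl pH 8.0, 0.01% Tween 20, with AMC peptide substrate. Fluorescence (ex 340, em 450 nm) change over 15 min, room temperature; percent inhibition fitted to 4-parameter Hill equation.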

| Structure (SMILES) | Potency | activity change, negative = inhibition |
| --- | --- | --- |
| CN(C)C(=O)Nc1ccc(Cl)c(Cl)c1 | inactive | – |
| CCCCCCCCCCCCOCCOCCOCCOCCOCCOCCOCCOCCOCCO | inactive | – |
| Cn1c(=O)c2[nH]c(Br)nc2n(C)c1=O | inactive | – |
| CCOC(=O)Nc1ccc2c(c1)N(C(=O)CCN1CCOCC1)c1ccccc1S2 | inactive | – |
| CCN1/C(=C/C=C/c2sc3ccccc3[n+]2CC)Sc2ccccc21 | inactive | – |
| CCC(CC)(CC(=O)Nc1cccc(/C=C/c2nc(C3CCC3)cs2)c1)C(=O)O | inactive | – |
| C=C[C@@]1(C)CC(=O)[C@]2(O)[C@@]3(C)[C@@H](O)CCC(C)(C)[C@@H]3[C@H](O)[C@H](OC(C)=O)[C@@]2(C)O1 | inactive | – |
| CCCCC(CC)CN1CN(CC(CC)CCCC)CC(C)(N)C1 (stereo not given) | inactive | – |
| CCN[C@@H]1C[C@H](N)[C@@H](OC2OC(CN)=CCC2N)[C@H](O)[C@H]1O[C@H]1OC[C@](C)(O)[C@H](NC)[C@H]1O (stereo not given in full) | – | -3.5% [at 0.59 µM] |
